High-throughput results as filed in PubChem.
miR122 inh – blocks miR-122 activity in Huh7 sensor cells; Huh7 miR-122 Renilla luciferase sensor, 48 h; neutral wells = 0, positive control = 100; activation (reporter increase), % at 12.5 µM; 340,000 tested, 0.3% active;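 active means mean replicate activation score at least 90 and every replicate individually at or above 90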;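 further: higher luciferase means less miR-122 activity so hits act as miR-122 inhibitors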
RAD54 inh – blocks human RAD54 Holliday junction branch migration; inhibition, % at 10.4 µM; AID 602329; 360,000 tested, 0.14% active; FAM/BHQ fluorescence; Q92698;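 active means mean normalized replicate activity at least 40 and at least half of replicates scoring 40 or more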;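 further: 0% = median of neutral control wells and 100% = median of positive control wells; inhibitors cause a drop in the FAM fluorescence signal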
DNA FID counter – displaces DNA intercalator in HCV helicase counter-screen | 290,000 tested, 0.17% active | DNA fluorescent intercalator displacement, fluorescence | inhibition, % at 7.9 µM; in the data active means inhibition above about 37%;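 further: 0% = vehicle and 100% = reference compound; higher means more ethidium bromide displaced from hairpin DNA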
RAD52 anneal inh – inhibitors of human RAD52 DNA annealing; inhibition, % at 18.7 µM; recombinant RAD52 DNA annealing, FRET fluorescence; 360,000 tested, 0.46% active;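 active means every replicate showing at least 50% inhibition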
CendR NRP1 mod – modulators of CendR peptide binding to human neuropilin-1; inhibition, % at 25 µM; 360,000 tested, 0.85% active; FAM-RPARPAR peptide binding to NRP-1, fluorescence polarization; AID 602438; O14786;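 active means inhibition or corrected inhibition above about 18%, plus a signal ratio from 0.5 to 1.5, limit read from the data, passing the limit was not always enough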
Target sequence (O14786 whole entry, looked up): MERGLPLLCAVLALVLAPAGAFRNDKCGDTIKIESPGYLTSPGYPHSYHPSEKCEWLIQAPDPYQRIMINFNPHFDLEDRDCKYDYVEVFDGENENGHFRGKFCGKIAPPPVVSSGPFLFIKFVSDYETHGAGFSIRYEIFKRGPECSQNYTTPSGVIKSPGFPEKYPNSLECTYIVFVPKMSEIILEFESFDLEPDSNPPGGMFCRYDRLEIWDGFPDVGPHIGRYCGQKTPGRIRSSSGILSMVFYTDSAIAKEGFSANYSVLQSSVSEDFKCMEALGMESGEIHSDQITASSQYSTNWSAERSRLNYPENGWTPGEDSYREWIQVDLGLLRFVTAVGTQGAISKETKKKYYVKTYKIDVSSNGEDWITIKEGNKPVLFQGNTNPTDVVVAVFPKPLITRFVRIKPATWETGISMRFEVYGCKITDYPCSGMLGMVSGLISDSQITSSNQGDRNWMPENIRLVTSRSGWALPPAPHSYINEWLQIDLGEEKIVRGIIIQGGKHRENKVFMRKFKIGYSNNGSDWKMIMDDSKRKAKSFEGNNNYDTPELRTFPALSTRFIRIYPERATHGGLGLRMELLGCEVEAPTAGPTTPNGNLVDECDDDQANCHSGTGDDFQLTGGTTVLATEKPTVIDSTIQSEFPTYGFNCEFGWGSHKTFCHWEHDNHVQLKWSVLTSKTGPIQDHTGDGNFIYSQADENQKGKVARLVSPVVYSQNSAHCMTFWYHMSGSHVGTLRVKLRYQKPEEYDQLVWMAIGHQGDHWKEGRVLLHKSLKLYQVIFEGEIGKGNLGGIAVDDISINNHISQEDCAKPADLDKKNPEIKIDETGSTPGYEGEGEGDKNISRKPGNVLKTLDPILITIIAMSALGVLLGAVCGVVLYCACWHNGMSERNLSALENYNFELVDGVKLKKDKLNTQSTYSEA
N-glyco inh – N-linked glycosylation inhibition; D54 ERlucT glycosylation luciferase reporter, 24 h; percent of 100 nM tunicamycin response; reporter increase, % at 12.5 µM; 360,000 tested, 0.23% active;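 active means mean luciferase reporter signal, scaled so untreated is 0 and the glycosylation-blocking control 100, at or above a set limit in every replicate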;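 further: luciferase carries N-glycosylation sites so blocking glycosylation raises the light; 0% = median of neutral control wells and 100% = median of 100 nM tunicamycin wells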
Starred values were filed as active, the others as inactive; x = no result given; ! = not confirmed by another sample; [ ] = another dose, or the depositor's remark. Compounds with a hit are over-represented: about 1.5% of the library has one in this group of screens.

SMILES	miR122 inh	RAD54 inh	DNA FID counter	RAD52 anneal inh	CendR NRP1 mod	N-glyco inh
C#CCOCCOCCOCCNc1nc(N2CCN(C(=O)[C@H](C(C)C)n3cc(CCO)nn3)CC2)nc(N2CCN(C(=O)[C@H](Cc3ccc(O)cc3)n3cc(CCO)nn3)CC2)n1	-3	-10	x	-8	29*	1
COc1ccccc1NC(=O)N1CCCCN2[C@@H](CO)[C@@H](c3ccc(-c4ccccc4)cc3)[C@@H]2C1	-1[16.7 µM]	0	x	50*	x	x
CC(OC(=O)c1cc(Br)ccc1O)C(=O)Nc1ccc(S(=O)(=O)N2CCCC2)cc1 (configuration not stated)	x	1	x	-8	25*	-5
Cc1ccc(C(=O)N2CCN(C34CC5CC(CC(C5)C3)C4)CC2)o1	x	-3	-1	-8	25*	7
CCCCn1nnnc1NCc1cccc(OC)c1OC	-1	5	-8	0	23*	2
CC(C)NC(=O)Nc1ccc2c(c1)C(=O)N([C@H](C)CO)C[C@H](C)[C@H](CN(C)C(=O)CCCN(C)C)OCCCC[C@H](C)O2	-3[16.7 µM]	x	x	x	x	x
CCc1cc(C(=O)Nc2ccc(OC)nc2)sc1C	0	-32	x	-200	24*	-1
CCCCCn1c(N2CCN(c3cccc(Cl)c3)CC2)nc2c1c(=O)[nH]c(=O)n2C	x	2	0	x	28*	-1
CCOc1cc(CNCCc2ccc(S(N)(=O)=O)cc2)ccc1OCc1ccc(Cl)cc1	-19	-3	37*	x	-9	-4
C=CCNC(=O)[C@@H]1[C@H]2C(=O)O[C@H](c3ccccc3)[C@H](c3ccccc3)N2[C@H](c2ccccc2OCCO)[C@@]12C(=O)N(C(=O)OCCOC)c1ccc(C#CCC(C(=O)OC)C(=O)OC)cc12	x	1	x	4	x	x
N/C(=N\OC(=O)/C=C/c1ccccc1)c1ccccn1	-11	-5	-6	-8	-3	-12
CCC(=O)Nc1ccc2c(c1)C(=O)N(C)[C@H]1CC[C@@H](CC(=O)NCCN3CCCCC3)O[C@@H]1CO2	-5[16.7 µM]	3	x	-6	x	x
COc1ccc(S(=O)(=O)N(C)C[C@H]2OCCCC[C@H](C)Oc3ccc(NS(=O)(=O)c4c(C)noc4C)cc3C(=O)N([C@H](C)CO)C[C@H]2C)cc1	1[16.7 µM]	-4	x	-5	x	x
CC(C)CC#Cc1ccc2c(c1)O[C@H](CN(C)Cc1cncnc1)[C@@H](C)CN([C@@H](C)CO)S2(=O)=O	22[16.7 µM]	-7	x	3	x	x
COc1ccc2c3c([nH]c2c1)[C@@H](CO)N(Cc1ccccc1OC)CC31CN(S(=O)(=O)c2ccccc2)C1	x	x	x	-14	x	x
COc1ccc2c3c([nH]c2c1)[C@@H](CO)N(C(=O)Nc1ccc(F)cc1)CC31CCN(C(=O)Cc2ccccc2)CC1	x	x	x	13	x	x
O=C1O[C@@H](c2ccccc2)[C@@H](c2ccccc2)N2[C@@H](c3ccccc3OCCO)[C@]3(C(=O)Nc4ccc(C#CCCO)cc43)[C@@H](C(=O)N3CCCCCCC3)[C@H]12	x	-3	x	73*	x	x
CCOC(=O)Cn1c(COc2ccccc2OC)[n+](C)c2ccccc21	-4	-2	x	5	10	4
CN(C)CC#Cc1ccc([C@H]2[C@@H](CO)N3CCCCN(CC4CCOCC4)C[C@H]23)cc1	3[16.7 µM]	-8	x	62*	x	x
Cc1cc(C(=O)COC(=O)Cn2c(C(F)(F)F)nc3ccccc32)c(C)n1Cc1ccco1	-5	-2	-17	x	20*	0
COc1ccc(/C=C2\SC(=S)N(CC(=O)OCC(=O)Nc3ccc(C)cc3Cl)C2=O)cc1	-5	-11	-1	-56	34*	-5
CN(C)Cc1cc(C(C)(C)c2cc(CN(C)C)c(O)c(CN(C)C)c2)cc(CN(C)C)c1O	7	102*	38*	x	12	-5
O=C(Cc1ccccc1)NCC(=O)N1CCN(c2ccc(F)cc2)CC1	-11	-8	x	-1	26*	0
O=C(Nc1ccc(F)cc1)N1[C@@H]2CNC[C@H]1C2c1ccc(-c2ccccc2)cc1 (some centres not stated)	x	x	x	55*!	x	x
COC(=O)CCC(=O)OC1(C)C(=O)C=C2C=C(C3CC3)N(CCN3CCOCC3)C=C2C1=O (configuration not stated)	6	-28	x	-32	16	3
SMILES	miR122 inh	RAD54 inh	DNA FID counter	RAD52 anneal inh	CendR NRP1 mod	N-glyco inh
CCC1CCCCN1C(=S)Nc1ccc(OC(F)F)cc1 (configuration not stated)	26	x	-2	-9	27*	0
O=C(Nc1ccc2oc(-c3cccnc3)nc2c1)c1cccnc1	-5	0	-3	x	4	0
C[C@@H]1CN([C@@H](C)CO)C(=O)c2cc(NS(=O)(=O)c3ccc(Cl)cc3)ccc2O[C@@H]1CN(C)C(=O)NC1CCCCC1	-10[16.7 µM]	-5	x	0	x	x
O=C(/C=C/c1ccc2c(c1)OCO2)NCCSCc1ccc(Cl)cc1Cl	-1	10	-5	x	1	0
C[C@H](NC(=O)C[C@@H]1CC[C@H](NC(=O)Nc2ccc3c(c2)OCO3)[C@@H](CO)O1)c1ccccc1	14[16.7 µM]	3	x	0	x	x
CCOc1ncccc1C(=O)Nc1cc2c(cc1Br)OCCO2	16	-1	x	-23	6	41*
COc1ccc(-n2c(C)cc(C(=O)Cn3nc(C(=O)O)c4ccccc4c3=O)c2C)cc1	x	x	-5	x	30*	-4
COc1ccccc1Cn1c(=S)[nH]c2cc(C(=O)N3CCCC3)ccc2c1=O	7	-15	-49	-7	31*	-5
COc1ccc2c3c([nH]c2c1)[C@H](CO)N(Cc1cccc(Cl)c1)CC31CN(C)C1	x	x	x	56*	x	x
CCOC(=O)c1c(NC(=O)c2ccc(S(=O)(=O)N3CCOCC3)cc2)sc2c1CC(C)(C)NC2(C)C	x	3	-3	-13	3	2
COc1ccc(NC(=O)N(C)C[C@@H]2Oc3c(NS(=O)(=O)c4cccs4)cccc3C(=O)N([C@@H](C)CO)C[C@@H]2C)cc1	-16[16.7 µM]	-2	x	-5	x	x
C[C@@H]1CN([C@H](C)CO)C(=O)c2cc(NS(=O)(=O)c3ccc(Cl)cc3)ccc2O[C@@H](C)CCCCO[C@@H]1CN(C)C	2[16.7 µM]	-6	x	4	x	x
CCn1c(C)nc2cc(C(N)=O)ccc21	-9	15	-3	-8	2	2
O=C(NC[C@H]1CC[C@H]2[C@H](CN2C(=O)NC2CCCC2)O1)c1ccc2c(c1)OCO2	x	x	x	-12	x	x
O=c1c2ccccc2oc2cc(NCCCn3ccnc3)ccc12	0	18	1	-11	-2	-9
Cc1c(CC(=O)O)c(=O)oc2cc3occ(-c4ccccc4)c3cc12	0	3	-27	-27	44*	2
CN(C)CC#Cc1ccc([C@@H]2[C@@H](CO)N3CCCCN(CC4CC4)C[C@@H]23)cc1	1[16.7 µM]	-3	x	71*	x	x
O=C(COc1ccc(Cl)cc1)NCc1nnc(SCC(=O)Nc2ccccc2)o1	87	-3	-9	x	16	1
CC(C)C[C@@H](COc1ccccc1)N1CCN(CCc2ccccc2)CCC1=O	0	-6	-20	-12	36*	0
N=c1n(CCN2CCOCC2)c2ccccc2n1CC(=O)c1ccc(Cl)c(Cl)c1	x	x	-8	x	0	0
C[C@H]1CN([C@@H](C)CO)C(=O)c2cccc(NC(=O)c3cnccn3)c2O[C@H]1CN(C)Cc1ccc(C(F)(F)F)cc1	16[16.7 µM]	-4	x	-4	x	x
